Reference: the supplement of paper PMC4466140

These binders were tested against CaNbp2 (assay: SPOT peptide array binding signal intensity (averaged, normalized) (arbitrary units (background-subtracted, floor 0; scale differs between SH3 domains)); higher = stronger binding of the SH3 domain to the peptide).
In short: (§1)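 Detection of bound protein relied on anti-GST antibody, an HRP anti-mouse secondary and luminol, with imaging and quantification in Genespotter. The bound protein was GST-fused SH3 domains from four yeast species, incubated at 10 μg/ml overnight at 4°C in TBS-based blocking buffer on cellulose membranes carrying synthetic 15-mer peptides with cysteines replaced by serines. Binding signal is normalized, background-subtracted spot intensity averaged over replicates, in arbitrary units that differ between domains.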
QTMRQAPKRPDADVA was tested, and the “SPOT peptide array binding signal intensity” value was 1450.

The binders below were run against CaRvs167 in the same assay as above.
In short: as §1
For QTMRQAPKRPDADVA, the “SPOT peptide array binding signal intensity” value was 163.

What follows are binders tested against CaRvs167-3 in the same assay as above.
In short: as §1
QTMRQAPKRPDADVA was tested, and the “SPOT peptide array binding signal intensity” value was 0.75.

These binders were tested against CaSho1 in the same assay as above.
In short: as §1
In the case of QTMRQAPKRPDADVA, the “SPOT peptide array binding signal intensity” value is reported as 1860.

What follows are binders tested against CaSla1-D1-D2 in the same assay as above.
In short: as §1
For QTMRQAPKRPDADVA, the “SPOT peptide array binding signal intensity” value was 553.

These binders were tested against CaSla1-D3 in the same assay as above.
In short: as §1
With QTMRQAPKRPDADVA the “SPOT peptide array binding signal intensity” value was 650.

These binders were tested against ScAbp1 in the same assay as above.
In short: as §1
With QTMRQAPKRPDADVA the “SPOT peptide array binding signal intensity” value was 7.

What follows are binders tested against ScBbc1 in the same assay as above.
In short: as §1
In the case of QTMRQAPKRPDADVA, the “SPOT peptide array binding signal intensity” value is reported as 68.5.

The binders below were run against ScBem1-D1 in the same assay as above.
In short: as §1
In the case of QTMRQAPKRPDADVA, the “SPOT peptide array binding signal intensity” value is reported as 1.

What follows are binders tested against ScBzz1-D1 in the same assay as above.
In short: as §1
QTMRQAPKRPDADVA was tested, and the “SPOT peptide array binding signal intensity” value was 6.

Each binder was assayed against ScBzz1-D2 in the same assay as above.
In short: as §1
With QTMRQAPKRPDADVA the “SPOT peptide array binding signal intensity” value was 27.

These binders were tested against ScCyk3 in the same assay as above.
In short: as §1
In the case of QTMRQAPKRPDADVA, the “SPOT peptide array binding signal intensity” value is reported as 4.

Each binder was assayed against ScFus1 in the same assay as above.
In short: as §1
With QTMRQAPKRPDADVA the “SPOT peptide array binding signal intensity” value was 1110.

What follows are binders tested against ScHof1 in the same assay as above.
In short: as §1
QTMRQAPKRPDADVA was tested, and the “SPOT peptide array binding signal intensity” value was 0.5.

What follows are binders tested against ScHse1 in the same assay as above.
In short: as §1
With QTMRQAPKRPDADVA the “SPOT peptide array binding signal intensity” value was 84.5.

These binders were tested against ScLsb1 in the same assay as above.
In short: as §1
QTMRQAPKRPDADVA was tested, and the “SPOT peptide array binding signal intensity” value was 78.

What follows are binders tested against ScLsb2 in the same assay as above.
In short: as §1
For QTMRQAPKRPDADVA, the “SPOT peptide array binding signal intensity” value was 29.5.

Each binder was assayed against ScLsb3 in the same assay as above.
In short: as §1
In the case of QTMRQAPKRPDADVA, the “SPOT peptide array binding signal intensity” value is reported as 961.

The binders below were run against ScLsb4 in the same assay as above.
In short: as §1
For QTMRQAPKRPDADVA, the “SPOT peptide array binding signal intensity” value was 524.

These binders were tested against ScMyo3 in the same assay as above.
In short: as §1
QTMRQAPKRPDADVA was tested, and the “SPOT peptide array binding signal intensity” value was 227.

The binders below were run against ScMyo5 in the same assay as above.
In short: as §1
In the case of QTMRQAPKRPDADVA, the “SPOT peptide array binding signal intensity” value is reported as 47.5.

The binders below were run against ScNbp2 in the same assay as above.
In short: as §1
QTMRQAPKRPDADVA was tested, and the “SPOT peptide array binding signal intensity” value was 3190.

These binders were tested against ScPex13 in the same assay as above.
In short: as §1
With QTMRQAPKRPDADVA the “SPOT peptide array binding signal intensity” value was 766.

The binders below were run against ScRvs167 in the same assay as above.
In short: as §1
For QTMRQAPKRPDADVA, the “SPOT peptide array binding signal intensity” value was 136.

These binders were tested against ScSho1 in the same assay as above.
In short: as §1
QTMRQAPKRPDADVA was tested, and the “SPOT peptide array binding signal intensity” value was 930.

What follows are binders tested against ScSla1-D1-D2 in the same assay as above.
In short: as §1
QTMRQAPKRPDADVA was tested, and the “SPOT peptide array binding signal intensity” value was 690.

The binders below were run against ScSla1-D3 in the same assay as above.
In short: as §1
For QTMRQAPKRPDADVA, the “SPOT peptide array binding signal intensity” value was 700.

Each binder was assayed against SpAbp1-D1 in the same assay as above.
In short: as §1
With QTMRQAPKRPDADVA the “SPOT peptide array binding signal intensity” value was 66.

Each binder was assayed against SpBbc1 in the same assay as above.
In short: as §1
For QTMRQAPKRPDADVA, the “SPOT peptide array binding signal intensity” value was 42.5.

The binders below were run against SpBzz1-D1 in the same assay as above.
In short: as §1
With QTMRQAPKRPDADVA the “SPOT peptide array binding signal intensity” value was 188.

The binders below were run against SpBzz1-D2 in the same assay as above.
In short: as §1
QTMRQAPKRPDADVA was tested, and the “SPOT peptide array binding signal intensity” value was 512.

The binders below were run against SpCyk3 in the same assay as above.
In short: as §1
In the case of QTMRQAPKRPDADVA, the “SPOT peptide array binding signal intensity” value is reported as 3.

These binders were tested against SpHof1 in the same assay as above.
In short: as §1
QTMRQAPKRPDADVA was tested, and the “SPOT peptide array binding signal intensity” value was 51.5.

Each binder was assayed against SpHof1-2 in the same assay as above.
In short: as §1
For QTMRQAPKRPDADVA, the “SPOT peptide array binding signal intensity” value was 27.5.

What follows are binders tested against SpHof1-3 in the same assay as above.
In short: as §1
For QTMRQAPKRPDADVA, the “SPOT peptide array binding signal intensity” value was 32.8.

Each binder was assayed against SpHse1 in the same assay as above.
In short: as §1
QTMRQAPKRPDADVA was tested, and the “SPOT peptide array binding signal intensity” value was 240.

What follows are binders tested against SpLsb1 in the same assay as above.
In short: as §1
In the case of QTMRQAPKRPDADVA, the “SPOT peptide array binding signal intensity” value is reported as 34.

These binders were tested against SpLsb4 in the same assay as above.
In short: as §1
In the case of QTMRQAPKRPDADVA, the “SPOT peptide array binding signal intensity” value is reported as 990.

What follows are binders tested against SpMyo1 in the same assay as above.
In short: as §1
For QTMRQAPKRPDADVA, the “SPOT peptide array binding signal intensity” value was 229.

Each binder was assayed against SpNbp2 in the same assay as above.
In short: as §1
QTMRQAPKRPDADVA was tested, and the “SPOT peptide array binding signal intensity” value was 847.

The binders below were run against SpPex13 in the same assay as above.
In short: as §1
In the case of QTMRQAPKRPDADVA, the “SPOT peptide array binding signal intensity” value is reported as 35.

Each binder was assayed against SpRvs167 in the same assay as above.
In short: as §1
In the case of QTMRQAPKRPDADVA, the “SPOT peptide array binding signal intensity” value is reported as 188.

The binders below were run against SpSla1-D1-D2 in the same assay as above.
In short: as §1
For QTMRQAPKRPDADVA, the “SPOT peptide array binding signal intensity” value was 11.

These binders were tested against SpSla1-D3 in the same assay as above.
In short: as §1
In the case of QTMRQAPKRPDADVA, the “SPOT peptide array binding signal intensity” value is reported as 491.
